PubChem BioAssay AID1159580 (chemical genetic matrix, 2015)
Hit rate of the full screen: of about 5,500 compounds, about 2,000 (36%) were called active. About 18% were inconclusive and are not listed. No stated cut-off is given here; in the data, active means normalized growth mostly below about 0.91 (no sharp cut-off); inconclusive means no clear call, values can overlap the other calls; inactive means mostly above about 0.92. The list shows a part of the results.

Test: chemical genetic growth profiling, strain panel (AID 1159580);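 further: tested at 20 µM; growth read once vehicle control cultures reached saturation at 30 °C; 1 = growth at the plate median or of vehicle wells; lower values mean less growth of the strain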
Details: S. cerevisiae deletion strains, growth OD
[1] = locus YDL101C, strain DUN1, active compounds read low
[2] = locus YHR030C, strain SLT2, active compounds read low

Measured: normalized growth

N#C/C(=N/Nc1ccc(F)cc1)S(=O)(=O)c1ccc(Cl)cc1
inactive: locus YAR019C, strain CDC15, active compounds read low 0.976 | locus YBL105C, strain PKC1, active compounds read low 0.97 | locus YBR135W, strain CKS1, active compounds read low 0.965 | locus YBR136W, strain MEC1, active compounds read low 0.969 | locus YBR160W, strain CDC28, active compounds read low 0.965 | locus YDL017W, strain CDC7, active compounds read low 0.972 | locus YDL028C, strain MPS1, active compounds read low 0.971 | [1] 0.974 | locus YDL108W, strain KIN28, active compounds read low 0.957 | locus YDL132W, strain cdc53, active compounds read low 0.966 | locus YDL214C, strain PRR2, active compounds read low 0.94 | locus YDR052C, strain DBF4, active compounds read low 0.964 | locus YDR054C, strain cdc34, active compounds read low 0.976 | locus YDR226W, strain ADK1, active compounds read low 0.963 | locus YDR477W, strain SNF1, active compounds read low 0.961 | locus YER123W, strain YCK3, active compounds read low 0.922 | locus YER133W, strain GLC7, active compounds read low 0.968 | locus YFL009W, strain cdc4, active compounds read low 0.978 | locus YFL029C, strain CAK1, active compounds read low 0.973 | locus YFR003C, strain YPI1, active compounds read low 0.974 | locus YFR019W, strain FAB1, active compounds read low 0.912 | locus YFR028C, strain CDC14, active compounds read low 0.959 | locus YGR040W, strain KSS1, active compounds read low 0.94 | locus YGR052W, strain FMP48, active compounds read low 0.952 | locus YGR092W, strain DBF2, active compounds read low 0.912 | [2] 0.982 | locus YHR079C, strain IRE1, active compounds read low 0.993 | locus YHR082C, strain KSP1, active compounds read low 0.994 | locus YHR205W, strain SCH9, active compounds read low 0.907 | locus YIL147C, strain SLN1, active compounds read low 0.976 | locus YJL095W, strain BCK1, active compounds read low 0.926 | locus YJL128C, strain PBS2, active compounds read low 0.942 | locus YJL157C, strain FAR1, active compounds read low 0.953 | locus YJR016C, strain ILV3, active compounds read low 0.977 | locus YJR066W, strain TOR1 (second series), active compounds read low 0.924 | locus YJR066W, strain TOR1, active compounds read low 0.996 | locus YKL048C, strain ELM1, active compounds read low 0.932 | locus YKL067W, strain YNK1, active compounds read low 0.96 | locus YKL101W, strain HSL1, active compounds read low 0.93 | locus YKL193C, strain SDS22, active compounds read low 0.978 | locus YKL203C, strain TOR2, active compounds read low 0.99 | locus YLR113W, strain HOG1, active compounds read low 0.941 | locus YLR133W, strain CKI1, active compounds read low 0.942 | locus YLR403W, strain SFP1, active compounds read low 0.899 | locus YML070W, strain DAK1, active compounds read low 0.939 | locus YMR001C, strain CDC5, active compounds read low 0.975 | locus YMR205C, strain PFK2 (second series), active compounds read low 0.96 | locus YMR277W, strain FCP1, active compounds read low 0.979 | locus YNL006W, strain LST8, active compounds read low 0.989 | locus YNL020C, strain ARK1, active compounds read low 0.946 | locus YNL161W, strain CBK1, active compounds read low 0.966 | locus YNL183C, strain NPR1, active compounds read low 0.988 | locus YNL207W, strain RIO2, active compounds read low 0.969 | locus YNL222W, strain SSU72, active compounds read low 0.977 | locus YNL307C, strain MCK1 (second series), active compounds read low 0.912 | locus YOL078W, strain AVO1, active compounds read low 0.97 | locus YOL136C, strain PFK27, active compounds read low 0.905 | locus YOR061W, strain CKA2, active compounds read low 0.979 | locus YOR119C, strain RIO1, active compounds read low 0.998 | locus YOR231W, strain MKK1, active compounds read low 0.953 | locus YOR329C, strain SCD5, active compounds read low 0.975 | locus YPL031C, strain PHO85, active compounds read low 0.954 | locus YPL153C, strain RAD53, active compounds read low 0.956 | locus YPL204W, strain HRR25, active compounds read low 0.904 | locus YPL209C, strain IPL1, active compounds read low 0.975 | locus YPL256C, strain CLN2, active compounds read low 1.01 | locus YPR025C, strain CCL1, active compounds read low 0.974 | locus YPR106W, strain ISR1, active compounds read low 0.975 | locus YPR111W, strain DBF20, active compounds read low 0.969 | strain NNK1, active compounds read low 0.972 | strain TSCII, active compounds read low 0.966

CCOC(=O)CNc1ccc(F)cc1
inactive: locus YAL013W, strain DEP1, active compounds read low 0.995 | locus YBR229C, strain ROT2, active compounds read low 0.989 | [1] 1.02 | locus YDL134C, strain PPH21, active compounds read low 0.977 | locus YDR150W, strain NUM1, active compounds read low 1.02 | locus YEL061C, strain CIN8, active compounds read low 1.01 | locus YGR078C, strain PAC10, active compounds read low 0.991 | [2] 0.989 | locus YHR087W, strain rtc3, active compounds read low 1.01 | locus YJL187C, strain SWE1, active compounds read low 1 | locus YJR043C, strain POL32, active compounds read low 0.988 | locus YJR075W, strain HOC1, active compounds read low 0.99 | locus YLR039C, strain RIC1, active compounds read low 0.953 | locus YLR058C, strain SHM2 (second series), active compounds read low 0.983 | locus YLR085C, strain ARP6, active compounds read low 0.986 | locus YLR262C, strain YPT6, active compounds read low 0.975 | locus YML094W, strain GIM5, active compounds read low 1.04 | locus YMR219W, strain ESC1, active compounds read low 0.997 | locus YMR263W, strain SAP30, active compounds read low 0.983 | locus YNL128W, strain TEP1, active compounds read low 0.98 | locus YNL153C, strain GIM3, active compounds read low 1.01 | locus YNL298W, strain CLA4 (second series), active compounds read low 0.974 | locus YNL322C, strain KRE1, active compounds read low 0.999 | locus YNR030W, strain Alg12, active compounds read low 1.03 | locus YPL055C, strain LGE1, active compounds read low 1.02 | locus YPL241C, strain CIN2, active compounds read low 0.977 | locus YPR135W, strain CTF4, active compounds read low 0.965
